# In the library only some 5% were active in any assay of this set; here they are far more common.
# USP8 inh – inhibitors of human USP8 deubiquitinase. purified USP8, Ub-rhodamine cleavage fluorescence, 30 min. inhibition, % at 20 µM. hit rate 4.2% among 47,000
# OTUD3 inh – inhibitors of human OTUD3 deubiquitinase | purified OTUD3, Ub-rhodamine fluorescence, 2 h | inhibition, % at 25 µM | hit rate 0.7% among 47,000 | AID 1645858, 2021
# Target sequence (Q5T2D3 whole entry, looked up): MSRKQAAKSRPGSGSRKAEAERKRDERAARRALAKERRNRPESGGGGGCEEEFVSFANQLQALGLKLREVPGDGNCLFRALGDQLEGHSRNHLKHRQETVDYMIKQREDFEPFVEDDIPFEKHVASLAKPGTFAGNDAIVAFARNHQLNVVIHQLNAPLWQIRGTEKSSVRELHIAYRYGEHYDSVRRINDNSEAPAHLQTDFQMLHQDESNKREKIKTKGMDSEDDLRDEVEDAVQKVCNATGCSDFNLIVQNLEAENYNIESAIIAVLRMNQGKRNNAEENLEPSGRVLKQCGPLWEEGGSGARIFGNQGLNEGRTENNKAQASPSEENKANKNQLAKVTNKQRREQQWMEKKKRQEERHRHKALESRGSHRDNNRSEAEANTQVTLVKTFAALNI
# USP7 block – inhibitors of human USP7 deubiquitinase | Ubiquitin carboxyl-terminal hydrolase 7 (Homo sapiens), Q93009 | purified USP7, Ub-rhodamine cleavage fluorescence | inhibition, % at 20 µM | hit rate 0.3% among 47,000
# UCHL1 inh – inhibitors of human UCHL1 deubiquitinase. Ubiquitin carboxyl-terminal hydrolase isozyme L1 (Homo sapiens), P09936. purified UCHL1, Ub-rhodamine cleavage fluorescence. inhibition, % at 20 µM. hit rate 0.2% among 47,000. AID 1645859, 2021
# USP10 block – inhibitors of human USP10 deubiquitinase; Ubiquitin carboxyl-terminal hydrolase 10 (Homo sapiens), Q14694; purified USP10, Ub-rhodamine fluorescence, 60 min; inhibition, % at 20 µM; hit rate 1.1% among 47,000; AID 1645856, 2021
# Active calls of the source: *. Cut-off read from the data, not from the text of the source: active = inhibition above about 30%; inactive = the rest.
SMILES,USP8 inh,OTUD3 inh,USP7 block,UCHL1 inh,USP10 block
Cc1ccc2c(Cl)c(C(=O)NCC(c3ccccc3)N3CCOCC3)sc2c1 (stereo not drawn),0,4,0,-3,4
CCOc1ccc(NC(=O)COC(=O)c2oc3ccc(OCC)cc3c2C)cc1,-60,-51,-6,-5,-2
Cc1nn(Cc2ccccc2Cl)c(C)c1C(=O)N1CCc2ccccc21,12,11,0,4,-2
CN(C)c1cccc(C(=O)Nc2nnc(C3CCCCC3)s2)c1,0,-12,-42,-2,4
COc1cccc2cc(C(=O)NCc3cnn4ccccc34)oc12,-18,-17,1,-1,-1
CCCc1ccc(C(=O)[C@@H]2[C@@H](C(=O)c3cccs3)N3c4ccc(C)cc4C(C)=C[C@@H]3[C@@]23C(=O)Nc2ccccc23)cc1,67*,-17,33*,1,38*
O=c1oc2ccccc2cc1-c1nc(-c2ccc(Oc3ccccc3)cc2)cs1,53*,-29,70*,9,0
COc1ccc(CCN2COc3c(cc(Cl)c4cccnc34)C2)cc1OC,97*,10,-27,31*,19
O=C(CSc1ncn[nH]1)Nc1ccc2c(c1)OCO2,-21,-16,-1,-4,-1
Nc1cccnc1Sc1ccccn1,40*,-92,-57,-27,-5
Cc1cc(=O)[nH]c(N2CCN(c3ccc(Cl)cc3)CC2)n1,25,17,-18,1,3
COc1cc(C(=O)NCc2noc(Cc3ccccc3)n2)cc(OC)c1OC,10,12,1,1,-1
Cc1cccc(CNC(=O)Cn2cnc3c(c(C)c(C)n3-c3ccccc3)c2=O)c1,36*,9,11,6,18
COc1ccc(C2CC(=O)Nc3c2ccc2ccccc32)c(OC)c1 (stereo not drawn),14,-4,-3,3,5
Cc1cc(F)ccc1NC(=O)Cc1nnc(-c2ccc3ncccc3c2)o1,47*,11,5,-1,-3
O=C(COc1cccc2ccc(N3CCC(Cc4ccccc4)CC3)nc12)Nc1cccc(Cl)c1,84*,2,1,-1,-6
Cc1ccn2cc(-c3ccc(NC(=O)C(C)Oc4ccccc4)cc3)nc2n1 (stereo not drawn),40*,-6,8,0,13
COc1cc(C2CCN(C(=O)c3ccccc3)CC2)on1,32*,10,-1,0,2
Cc1ccc(CNC(=O)C2CC(=O)N(c3ccc(OCC(=O)Nc4ccc(C)cc4C)cc3)C2)cc1 (stereo not drawn),11,13,8,-5,11
COC(=O)CCC(c1ncc(C(F)(F)F)cc1Cl)S(=O)(=O)c1ccccc1 (stereo not drawn),31*,24,4,1,0
COc1ccc(NC(=O)COC(=O)C2CC(=O)N(c3ccc(F)cc3)C2)cc1 (stereo not drawn),0,-6,1,-3,3
O=C(Nc1ccccc1F)C1CCCN(S(=O)(=O)N2CCCCCC2)C1 (stereo not drawn),-6,-4,-2,-4,-1
CC(C)(C)c1ccc(S(=O)(=O)Nc2ccc(Cc3ccncc3)cc2)cc1,-68,-9,16,11,6
CCOc1cccc2cc(-c3cc(=O)oc4cc(OC)ccc34)oc12,51*,-2,2,1,-3
COc1cc(C)cc2c1C(=O)c1c(cc(O)c(Cl)c1O)C2=O,-18,76*,72*,73*,5
SMILES,USP8 inh,OTUD3 inh,USP7 block,UCHL1 inh,USP10 block
COc1cccc2cc(C(=O)Nc3nc(-c4ccncc4)cs3)oc12,49*,32*,49*,11,48*
COc1cc(O)c2c(O)c3c(cc2c1)CC(C)OC3=O (stereo not drawn),29,53*,-47,20,7
Cc1nn(-c2ccc(Cl)cc2)c2[nH]c(=O)c(CNc3ccccc3)cc12,80*,12,5,2,6
CC1CCCCN1c1ncnc2c1sc1nc(-c3ccccc3)c3c(c12)CCC3 (stereo not drawn),-8,-5,-6,-2,-1
Cc1ccc2c(c1)OCC(=O)N2Cc1nc(-c2ccccc2)no1,-2,10,5,3,0
COc1ccc(CNC(=O)c2c(O)c3cccnc3n(-c3ccccc3)c2=O)cc1,84*,10,3,2,3
COc1cccc(NC(=O)C(C)OC(=O)c2ccc(NS(=O)(=O)c3ccc(F)c(F)c3)cc2)c1 (stereo not drawn),-6,-4,6,1,12
C[C@@H]1Cc2cc(O)cc(O)c2C(=O)O[C@H](C)CC(=O)OC[C@@H](O)CC(=O)O[C@H](C)Cc2cc(O)cc(O)c2C(=O)O[C@H](C)CC(=O)O1,4,0,3,6,8
O=c1cc(-c2ccc(O)c(O)c2)oc2cc(O)cc(O)c12,31*,101*,11,25,36*
Cc1ccc(C(=O)N2CCCC(Cc3cnc(-c4ncc[nH]4)cn3)C2)cn1 (stereo not drawn),0,8,4,1,-3
Cc1ccc2[nH]c(=O)c(-c3nc4ccc(C)cn4c3NCc3ccc(F)cc3)cc2c1,78*,9,51*,13,47*
CCc1cc(C(=O)N2C3CCC(C3)[C@@H]2COc2ccc(F)cc2)no1 (stereo partly drawn),4,12,-2,4,2
COc1cc(NC(=O)Cn2c(=O)[nH]c3ccccc3c2=O)cc(OC)c1,19,11,6,1,5
COc1cc(NC(=O)c2ccco2)c(OC)cc1NC(=O)CN1CCCCC1,1,2,-5,3,-5
COc1ccc(/C=C/C(=O)Nc2nc3n(n2)C(c2ccccc2)CC(=O)N3)cc1 (stereo not drawn),73*,14,13,7,21
COc1ccc(CNC(=O)c2nnc(C(=O)Nc3ccc(F)cc3)s2)cc1,21,3,9,2,17
COc1ccc(C2c3c(-c4ccccc4O)n[nH]c3C(=O)N2Cc2ccncc2)cc1OC (stereo not drawn),14,1,9,3,0
C=C[C@@]1(C)CC[C@@]2(C)[C@@H](CC[C@]3(C)C(C)=C(O)C(=O)C[C@H]23)C1,1,24,9,1,11
COC(=O)c1ccc(N2CCN(C(C)=O)CC2)c(NC(=O)COc2ccc([N+](=O)[O-])cc2)c1,80*,2,12,5,43*
NS(=O)(=O)c1ccc(NC(=O)C2Cc3ccccc3C(=O)O2)cc1 (stereo not drawn),36*,0,4,1,18
O=C(CCCc1nnc2c(=O)n(-c3cccc(F)c3)ccn12)NCc1ccc(F)cc1,48*,7,24,11,19
CCC1(CC)Oc2ccc(C(=O)CCN(C)C)cc2O1,32*,27,7,2,6
O=C(NCc1ccc2c(c1)OCO2)c1cc(-c2cc(Cl)ccc2O)n[nH]1,50*,7,12,5,9

# Screening results as filed in PubChem BioAssay.
